Screening results (PubChem)
The list is not random: actives were taken first. Their share in the collection is about 8%.
HCV inh – inhibitors of hepatitis C virus infection; AID 651820; Huh7.5.1 HCVcc-Cre infection, luciferase reporter, 44 h; hit rate 3.4% among 340,000; Potency, µM (highest dose often 41.8 µM), usual class: inhibitors; active means well fitted inhibition curve with a large enough effect; inconclusive means small, poorly fitted or top-dose-only effect, or another doubt; inactive means no such curve, though single readings can be large or run the other way
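Whole-lifecycle infectious HCVcc-Cre system; cells 1,000/well, compound then virus (~0.5 moi) added 4 h after plating, 44 h culture. Luciferase read 15 sec following 15 min substrate incubation, room temp.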
FMDV inh – blocks foot and mouth disease virus. FMDV antiviral cell-based qHTS. Potency, µM (highest dose often 57.9 µM), usual class: inhibitors. hit rate 1.2% among 410,000; calls by dose curve; tested in HEK293T cells; further: read-out not given here; nearly all actives have a fitted effect of over 45% in size
SARS PLpro yeast – blocks SARS-CoV papain-like protease in a yeast assay. S. cerevisiae expressing SARS-CoV PLpro, growth rescue. AID 485353. Potency, µM (doses to about 32.9 µM), usual class: activators. hit rate 0.19% among 330,000; calls by dose curve; further: nearly all actives have a fitted effect of over 55% in size
MARV entry inh – blocks Marburg virus binding to or entry into cells; Marburg virus pseudotyped entry inhibition, cell reporter; Potency, µM (top dose mostly 37.8 µM), usual class: inhibitors; hit rate 1.8% among 300,000; calls by dose curve; tested in HEK293 cells
LASV entry inh – blocks Lassa virus binding to or entry into cells. Lassa virus pseudotype entry inhibition, cell reporter. Potency, µM (titrated, usually from 37.9 µM), most hits filed as inhibitors. hit rate 1.2% among 300,000; calls by dose curve; tested in HEK293 cells; further: nearly all actives have a fitted effect of over 50% in size
HCMV antiviral – inhibitors of human cytomegalovirus. HFF cells, HCMV-luciferase reporter, 72 h; active compounds read low. activity change, negative = inhibition, % at 57.5 µM. hit rate 4.5% among 410,000; in the data active means activity change below about -60%; inconclusive means no clear call, values can overlap the other calls; inactive means above about -39%
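Human foreskin fibroblasts infected with luciferase-reporter HCMV at MOI 1 PFU/cell, compounds at two doses. Luciferase measured 72 h post infection; normalized to buffer-only basal and Salinomycin (10uM) controls.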
Large screens that a line does not name were inactive; ! = not confirmed by another sample.

COc1ccc(-c2[nH]c(-c3ccccc3)nc2SCC(=O)Nc2ccc3c(c2)OCO3)cc1	MARV entry inh inconclusive, LASV entry inh inconclusive (no result: HCV inh, SARS PLpro yeast)
CCCS(=O)(=O)c1c(S(=O)(=O)CCC)c2cc(C(C)(C)C)ccn2c1C(=O)c1ccccc1	FMDV inh inconclusive, MARV entry inh inconclusive, LASV entry inh inconclusive, HCMV antiviral -64 (no result: HCV inh, SARS PLpro yeast)
S=C(NCc1ccc2c(c1)OCO2)NC1CCN(Cc2ccccc2)CC1	HCV inh inconclusive, MARV entry inh inconclusive, LASV entry inh inconclusive, HCMV antiviral -78
CCN(CC)S(=O)(=O)c1ccc2c(c1)nc(SCC(N)=O)n2-c1ccc(OC)cc1	LASV entry inh 13µM
CCOC(=O)CN1C(=O)[C@]2(O[C@H](COc3ccccc3)CC3=CCCC32)c2c(Br)cccc21 (stereo not given in full)	LASV entry inh inconclusive (no result: HCV inh, FMDV inh, SARS PLpro yeast, HCMV antiviral)
Cc1cc(-n2c(C)cc(C(=O)CSc3nncn3C(C)C)c2C)no1	HCMV antiviral -97
Cc1ccc(-c2c(C(=O)O)c3ccccc3[nH]c2=O)cc1	none (no result: MARV entry inh, LASV entry inh)
O=C(NCC1Cc2cccc(-c3cccnc3)c2O1)c1cc(-c2ccccc2)n[nH]1 (stereo not given)	none (no result: HCV inh, SARS PLpro yeast, MARV entry inh, LASV entry inh, HCMV antiviral)
O=[N+]([O-])c1cccnc1N1CCCCC1	none
O=C(COC(=O)c1ccc2c(=O)n3c(nc2c1)CCC3)NC1CCS(=O)(=O)C1 (stereo not given)	HCMV antiviral inconclusive
OCCN1CCN(C2Cc3cc(Cl)ccc3Sc3ccc(Cl)cc32)CC1 (stereo not given) (tested in a mixture with another compound)	HCV inh inconclusive, MARV entry inh inconclusive, LASV entry inh inconclusive (no result: HCMV antiviral)
O=S(=O)(c1ccccc1)N1CCC(O)(CSc2ccc(F)cc2)CC1	HCV inh 11µM, FMDV inh inconclusive, MARV entry inh inconclusive, LASV entry inh inconclusive, HCMV antiviral -86
C[S+](=O)([O-])c1sc(C(=O)NC(=S)NC2CCC(OC(F)(F)F)CC2)c2c1C=CCC2 (stereo not given)	none (no result: HCV inh, FMDV inh, SARS PLpro yeast, LASV entry inh, HCMV antiviral)
CC1(C)OC(=O)N(c2ccccc2)C12C=Cc1cc(Br)ccc1O2 (stereo not given)	HCV inh inconclusive, FMDV inh inconclusive, MARV entry inh 18µM, HCMV antiviral inconclusive
Cc1ccc(C)n1-c1nn(S(=O)(=O)c2cccc3cccnc23)c2cccc(F)c12	MARV entry inh inconclusive
CCOC(=O)C1(C)CCCN(C(=O)c2ccc(OC)cc2)C1 (stereo not given)	none (no result: HCV inh, SARS PLpro yeast, MARV entry inh, LASV entry inh)
Cc1ccc(C(=O)CSC2=C(C#N)C(c3ccco3)C3=C(CCCC3=O)N2)cc1 (stereo not given)	HCV inh 25µM, MARV entry inh inconclusive, LASV entry inh inconclusive
COc1ccc(C(=O)/C=C/Nc2ccc(S(=O)(=O)Nc3cccc(C(C)=O)c3)cc2)cc1	HCV inh 11µM, MARV entry inh inconclusive, LASV entry inh inconclusive, HCMV antiviral -72
CC1(C)Cc2c(c(-c3ccco3)nc3sc4c(NCCCO)ncnc4c23)CO1	HCV inh inconclusive, FMDV inh inconclusive, HCMV antiviral -65 (no result: MARV entry inh, LASV entry inh)
O=C(CCNC(=O)c1ccco1)Nc1ccccc1N1CCOCC1	none
O=C(NCCCn1ccnc1)c1ccc(N2CCCCCC2)c([N+](=O)[O-])c1	MARV entry inh inconclusive, LASV entry inh inconclusive, HCMV antiviral -61
COc1cc(C2C(C#N)=C(N)N(Nc3ccccc3)C3=C2C(=O)CC(C)(C)C3)ccc1OCc1cccc(F)c1 (stereo not given)	HCV inh inconclusive, MARV entry inh 1.8µM, LASV entry inh inconclusive
CC(C)Oc1ccc(CN=C(N)N=C(N)N)cc1Cl	HCV inh inconclusive, FMDV inh inconclusive, HCMV antiviral -75
Cc1ccc(-c2nc3cc(NC(=O)C(C)C)ccc3o2)cc1	HCV inh inconclusive, MARV entry inh inconclusive, LASV entry inh 11.2µM
COc1ccc(/C=N/N=C2/NC(=O)C(CC(=O)O)S2)cc1OCc1ccccc1Cl (stereo not given)	none
O=C(NC1CCCC1)c1ccc(COc2ccccc2Br)o1	HCV inh 12.6µM, SARS PLpro yeast inconclusive (no result: MARV entry inh, LASV entry inh)
O=C1C(Cl)=C(Nc2ccc(O)cc2)C(=O)c2ccccc21	HCV inh inconclusive, FMDV inh 32µM, MARV entry inh inconclusive, LASV entry inh 4.5µM, HCMV antiviral -99
COC(=O)c1c(NC(NC(C)=O)C(Cl)(Cl)Cl)sc2c1CCCC2 (stereo not given)	HCV inh 11µM, FMDV inh 35µM, MARV entry inh inconclusive
O=C(c1cc(-c2cccs2)on1)N1CCN(C(c2ccccc2)c2ccccc2)CC1	HCV inh 2.8µM, MARV entry inh inconclusive, LASV entry inh inconclusive, HCMV antiviral inconclusive
CC(=O)Nc1ccc(Oc2ccc([N+](=O)[O-])cc2Cl)cc1	FMDV inh inconclusive, MARV entry inh inconclusive
O=C(O)c1cccc(NS(=O)(=O)c2ccc(Oc3ccc(S(=O)(=O)Nc4cccc(C(=O)O)c4)cc3)cc2)c1	MARV entry inh inconclusive (no result: SARS PLpro yeast)
N/C(=N/OCc1cccc([N+](=O)[O-])c1)c1nonc1N	HCMV antiviral -60
CN(Cc1ccccc1)C(=O)c1ccc(NC(=O)Cc2ccc(NC(=O)C3CCCN(C(=O)CCc4ccccc4)C3)cc2)cc1 (stereo not given)	HCV inh 2.24µM, FMDV inh inconclusive, HCMV antiviral -67.0 (no result: SARS PLpro yeast, MARV entry inh, LASV entry inh)
OC(CN1CCN(Cc2ccccc2)CC1)Cn1c2ccccc2c2ccccc21 (stereo not given)	HCV inh 11µM, MARV entry inh inconclusive
Cn1cnnc1Sc1ccc(CN2CCOc3ccc(C4=CCCCC4)cc3C2)o1	none (no result: HCV inh, SARS PLpro yeast, MARV entry inh, LASV entry inh, HCMV antiviral)
COc1cccc(NC(=O)C2CCCN(c3nnc(-n4c(C)ccc4C)s3)C2)c1 (stereo not given)	none (no result: HCV inh, SARS PLpro yeast)
CC(C)Oc1ccc(CCN)cc1Cl	MARV entry inh inconclusive
Cc1ccc(Sc2c(C=O)c3ccccc3n2C)cc1	HCV inh 11µM, FMDV inh inconclusive, MARV entry inh inconclusive, LASV entry inh inconclusive, HCMV antiviral -91
Cc1onc(-c2ccccc2)c1C(=O)N/N=C/C(Br)=C/c1ccccc1	HCV inh inconclusive, MARV entry inh inconclusive, LASV entry inh inconclusive, HCMV antiviral -70
O=C(Cc1ccc(S(=O)(=O)N2CCOCC2)s1)N1CCN(c2cccc(C(F)(F)F)c2)CC1	HCV inh 12.6µM (no result: MARV entry inh, LASV entry inh, HCMV antiviral)
COC(=O)c1cccc(NC(=O)c2onc3c2CCCC3)c1	MARV entry inh 9.2µM, LASV entry inh inconclusive
O=C(NCc1ccccn1)C(=O)NCC1OCCN1S(=O)(=O)c1ccc([N+](=O)[O-])cc1 (stereo not given)	none (no result: HCV inh)
O=C1CN(C(=O)c2ccc(S(=O)(=O)N3CCCC3)cc2)C(c2ccccc2)c2cc(Br)ccc2N1 (stereo not given)	LASV entry inh inconclusive (no result: HCV inh, SARS PLpro yeast)
Cc1ccc(Cn2ccsc2=NC(=O)CCl)cc1	HCV inh 0.562µM, FMDV inh inconclusive, HCMV antiviral -99.0 (no result: MARV entry inh, LASV entry inh)
CC(=O)N1c2ccc(S(=O)(=O)NCCC(=O)Nc3ccc(F)cc3C)cc2CC1C (stereo not given)	none (no result: MARV entry inh, LASV entry inh)
Cc1c(Cl)cccc1NC(=O)COC(=O)c1c2c(nc3ccccc13)CCN(Cc1ccccc1)C2	HCV inh inconclusive, FMDV inh inconclusive, MARV entry inh 2.6µM, LASV entry inh inconclusive
CCC(Oc1ccccc1OC)C(=O)N1CC(=O)Nc2ccccc21 (stereo not given)	HCMV antiviral -74
CN1CCN(c2ncnc3ccc(-c4cccc(C#N)c4)cc23)CC1	none (no result: HCV inh, SARS PLpro yeast, MARV entry inh, LASV entry inh, HCMV antiviral)
